This is an account of results in the supplement of paper PMC6607015.

Each structure is given as a SMILES string. Where a name gives a salt, the structure may show the parent alone.

What all share (conditions): compound concentration in added solution (µM; 5 µl added to 20 µl cells): 10; 18 h
In test [1] the test system is A431. In words: LBPA endosome anti-LBPA integrated intensity (sum per cell), Z-score; higher = more LBPA staining. Put shortly: (§1)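 Reported values are Z-scores from AcuityXpress normalisation of per-cell integrated LBPA or filipin staining. HeLa MZ or A431 cells (3,500/well in 20 µl) were seeded onto 5 µl of 10 µM compound solution in duplicate 384-well plates, incubated 18 h, fixed in 4% PFA, stained and imaged at 20×. MetaXpress segmentation measured the intensity over the whole cell or within LBPA endosomes.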

The subject of test [2] is HeLa MZ. The description is as above. The method, boiled down:
as §1

The test system of test [3] is A431. In words: whole-cell filipin (free cholesterol) integrated intensity, Z-score; higher = more cholesterol staining. Put shortly: as §1
Test [4] concerns HeLa MZ. The test is described as above. The method, boiled down:
as §1

For test [5], the system named is A431. In words: filipin (cholesterol) integrated intensity within LBPA endosomes, Z-score; higher = more cholesterol in LBPA endosomes. Put shortly: as §1
For test [6], the system named is HeLa MZ. The test is described as above. The method, boiled down:
as §1

Consider `Nc1nc2c(ncn2COCCO)c(=O)[nH]1` [Acyclovir], for which the “LBPA endosome anti-LBPA integrated intensity (z-score)” value was -0.598 in the test on A431 [1] and -1.1 with HeLa MZ [2]. The “whole-cell filipin (z-score)” value in the test on A431 [3] was -1.13; in the test on HeLa MZ [4], -0.395. Also, the “filipin (z-score)” value in the test on A431 [5] was -0.557; in the test with HeLa MZ [6], -0.66.

With `CCCCc1cc2ccccc2c(OCCN(C)C)n1` [Dimethisoquin hydrochloride], the “LBPA endosome anti-LBPA integrated intensity (z-score)” value in the test on A431 [1] is 2.89; in the test with HeLa MZ [2], 2.04. For the same compound, the “whole-cell filipin (z-score)” value in the test with A431 [3] was determined as 2.32; with HeLa MZ [4], 0.247. Further, the “filipin (z-score)” value with A431 [5] was determined as 2.27; in the test with HeLa MZ [6], 0.845.

Turning to `CC(=O)Oc1ccc(C(c2ccc(OC(C)=O)cc2)c2ccccn2)cc1` [Bisacodyl], the “LBPA endosome anti-LBPA integrated intensity (z-score)” value in the test on A431 [1] is -0.461; with HeLa MZ [2], 0.379. For the same compound, the “whole-cell filipin (z-score)” value is -0.546 with A431 [3] and 0.375 in the test with HeLa MZ [4]. Besides, the “filipin (z-score)” value was -0.421 in the test on A431 [5] and -0.162 in the test on HeLa MZ [6].

As to `C#C[C@]1(O)CC[C@H]2[C@@H]3CCC4=CC(=O)CC[C@@H]4[C@H]3CC[C@@]21C` [Norethindrone], the “LBPA endosome anti-LBPA integrated intensity (z-score)” value was -0.462 with A431 [1] and -0.0403 in the test on HeLa MZ [2]. Moreover, the entries for the “whole-cell filipin (z-score)” value in the test with A431 [3] and in the test with HeLa MZ [4] were -0.665 and -0.306, respectively. Besides, the “filipin (z-score)” value is -0.425 in the test with A431 [5] and -0.487 in the test on HeLa MZ [6].

Regarding `C=CCN1CCCC1CNC(=O)c1cc2nn[nH]c2cc1OC` (stereo not drawn) [Alizapride HCl], the “LBPA endosome anti-LBPA integrated intensity (z-score)” value is -0.413 in the test with A431 [1] and 0.636 in the test with HeLa MZ [2]. The “whole-cell filipin (z-score)” value was -0.622 in the test on A431 [3] and -0.69 in the test with HeLa MZ [4]. The “filipin (z-score)” value was -0.538 in the test on A431 [5] and -0.182 with HeLa MZ [6].

Turning to `CC(C)OC(=O)C(C)(C)Oc1ccc(C(=O)c2ccc(Cl)cc2)cc1` [Fenofibrate], the results for the “LBPA endosome anti-LBPA integrated intensity (z-score)” value in the test with A431 [1] and with HeLa MZ [2] were -0.471 and -0.341, respectively. Further, the results for the “whole-cell filipin (z-score)” value in the test on A431 [3] and in the test with HeLa MZ [4] were -0.324 and -0.246, respectively. The “filipin (z-score)” value in the test on A431 [5] was -0.435; in the test with HeLa MZ [6], -0.631.

For the compound `CC(C)/N=c1\cc2n(-c3ccc(Cl)cc3)c3ccccc3nc-2cc1Nc1ccc(Cl)cc1` [Clofazimine], the “LBPA endosome anti-LBPA integrated intensity (z-score)” value worked out at 1.95 in the test on A431 [1] and 1.42 in the test on HeLa MZ [2]. In addition, the “whole-cell filipin (z-score)” value is -0.119 with A431 [3] and -1.15 in the test with HeLa MZ [4]. For the same compound, the “filipin (z-score)” value in the test on A431 [5] is 0.416; in the test on HeLa MZ [6] it was -0.0158.

Consider `CC(C(=O)O)c1ccc2c(c1)[nH]c1ccc(Cl)cc12` (stereo not drawn) [Carprofen], for which the “LBPA endosome anti-LBPA integrated intensity (z-score)” value with A431 [1] was -0.569; in the test with HeLa MZ [2], -1.21. The “whole-cell filipin (z-score)” value was -0.098 in the test on A431 [3] and -0.307 in the test with HeLa MZ [4]. For the same compound, the “filipin (z-score)” value is -0.398 with A431 [5] and -0.538 with HeLa MZ [6].

On to `Cc1ccc(S(=O)(=O)NC(=O)NN2CC3CCCC3C2)cc1` (stereo not drawn) [Gliclazide], for which the “LBPA endosome anti-LBPA integrated intensity (z-score)” value with A431 [1] is -0.621; in the test with HeLa MZ [2], -1.17. Also, the “whole-cell filipin (z-score)” value with A431 [3] was -0.806; in the test on HeLa MZ [4] it was -0.679. Moreover, the “filipin (z-score)” value in the test on A431 [5] was -0.555; in the test with HeLa MZ [6] it was -0.64.

Take `CC1CCc2cc(F)cc3c(=O)c(C(=O)O)cn1c23` (stereo not drawn) [Flumequine]: the figures for the “LBPA endosome anti-LBPA integrated intensity (z-score)” value in the test on A431 [1] and in the test with HeLa MZ [2] were -0.63 and -0.763, respectively. Moreover, the “whole-cell filipin (z-score)” value was -0.836 with A431 [3] and -0.225 with HeLa MZ [4]. Besides, the “filipin (z-score)” value is -0.543 with A431 [5] and -0.72 with HeLa MZ [6].

In the case of `CCCCNc1ccc(C(=O)OCCN(C)C)cc1` [Tetraca? hydrochloride], the “LBPA endosome anti-LBPA integrated intensity (z-score)” value in the test on A431 [1] was -0.207; with HeLa MZ [2], 0.761. The “whole-cell filipin (z-score)” value is -0.403 with A431 [3] and -0.308 with HeLa MZ [4]. Also, the entries for the “filipin (z-score)” value in the test on A431 [5] and with HeLa MZ [6] were -0.238 and 0.182, respectively.

As to `COc1cc(C(=O)OCCCN2CCCN(CCCOC(=O)c3cc(OC)c(OC)c(OC)c3)CC2)cc(OC)c1OC` [Dilazep dihydrochloride], the “LBPA endosome anti-LBPA integrated intensity (z-score)” value in the test on A431 [1] came to 3.35; with HeLa MZ [2], 1.34. Besides, the “whole-cell filipin (z-score)” value is 3.19 in the test on A431 [3] and 3.53 in the test with HeLa MZ [4]. The “filipin (z-score)” value with A431 [5] is 3.75; in the test with HeLa MZ [6] it was 4.35.

With `C[C@]12CCC(=O)C=C1C=C[C@@H]1[C@@H]2CC[C@@]2(C)[C@H]1CC[C@@]21CCC(=O)O1` [Canrenone], the “LBPA endosome anti-LBPA integrated intensity (z-score)” value in the test on A431 [1] was -0.209; in the test on HeLa MZ [2], 1.1. For the same compound, the “whole-cell filipin (z-score)” value was 0.452 with A431 [3] and 1.37 in the test with HeLa MZ [4]. The figures for the “filipin (z-score)” value with A431 [5] and with HeLa MZ [6] were -0.0815 and 0.168, respectively.

On to `O=C(Nc1ccccc1)OCC(CN1CCCCC1)OC(=O)Nc1ccccc1` (stereo not drawn) [Diperodon hydrochloride], for which the entries for the “LBPA endosome anti-LBPA integrated intensity (z-score)” value with A431 [1] and with HeLa MZ [2] were 1.44 and 2.96, respectively. Further, the “whole-cell filipin (z-score)” value with A431 [3] was 0.922; in the test with HeLa MZ [4], -0.386. Moreover, the entries for the “filipin (z-score)” value in the test with A431 [5] and in the test on HeLa MZ [6] were 1.23 and 1.1, respectively.

Consider `CC(C(=O)O)c1ccc(C(=O)c2ccccc2)s1` (stereo not drawn) [Tiaprofenic acid], for which the figures for the “LBPA endosome anti-LBPA integrated intensity (z-score)” value in the test with A431 [1] and in the test with HeLa MZ [2] were -0.52 and -0.291, respectively. Also, the “whole-cell filipin (z-score)” value in the test on A431 [3] was -0.49; in the test with HeLa MZ [4], 0.105. Also, the “filipin (z-score)” value in the test on A431 [5] is -0.443; with HeLa MZ [6], -0.426.

`CCCC(C(=O)OCCN(CC)CC)(c1ccccc1)c1ccccc1` [Proadifen hydrochloride]: the “LBPA endosome anti-LBPA integrated intensity (z-score)” value with A431 [1] came out at 2.78; with HeLa MZ [2] it was 2.82. For the same compound, the “whole-cell filipin (z-score)” value was 2.1 in the test on A431 [3] and -0.192 in the test on HeLa MZ [4]. Moreover, the “filipin (z-score)” value is 2.21 with A431 [5] and 1.12 in the test on HeLa MZ [6].

Take `CN(C)[C@@H]1C(O)=C(C(N)=O)C(=O)[C@@]2(O)C(O)=C3C(=O)c4c(O)ccc(Cl)c4[C@@](C)(O)[C@H]3C[C@@H]12` [Chlortetracycline hydrochloride]: the “LBPA endosome anti-LBPA integrated intensity (z-score)” value in the test on A431 [1] was -0.612; with HeLa MZ [2], -0.752. Besides, the results for the “whole-cell filipin (z-score)” value with A431 [3] and in the test on HeLa MZ [4] were -1.07 and -1.11, respectively. The “filipin (z-score)” value in the test with A431 [5] is -0.66; in the test on HeLa MZ [6], -0.819.

With `CC(=O)N(CC(C)C(=O)O)c1c(I)cc(I)c(N)c1I` (stereo not drawn) [Iocetamic acid], the “LBPA endosome anti-LBPA integrated intensity (z-score)” value in the test on A431 [1] is -0.0668; in the test with HeLa MZ [2], -0.0236. The “whole-cell filipin (z-score)” value in the test on A431 [3] was -0.0512; with HeLa MZ [4], 0.178. Moreover, the “filipin (z-score)” value is -0.262 with A431 [5] and -0.476 in the test with HeLa MZ [6].

Take `CNC(C)CCC=C(C)C` (stereo not drawn) [Isometheptene mucate]: the “LBPA endosome anti-LBPA integrated intensity (z-score)” value in the test with A431 [1] is -0.484; in the test on HeLa MZ [2] it was -0.292. The “whole-cell filipin (z-score)” value was 0.117 in the test on A431 [3] and -0.234 in the test with HeLa MZ [4]. Moreover, the results for the “filipin (z-score)” value with A431 [5] and in the test on HeLa MZ [6] were -0.458 and -0.578, respectively.

On to `CC(=O)Oc1cccc2c1C(=O)c1c(OC(C)=O)cc(C(=O)O)cc1C2=O` [Diacerein], for which the “LBPA endosome anti-LBPA integrated intensity (z-score)” value was -0.503 in the test with A431 [1] and -0.299 in the test on HeLa MZ [2]. Also, the “whole-cell filipin (z-score)” value in the test with A431 [3] is -0.484; with HeLa MZ [4] it was 0.525. Besides, the “filipin (z-score)” value in the test with A431 [5] was -0.459; in the test on HeLa MZ [6], -0.327.

Turning to `CC(C(=O)O)c1cccc(Oc2ccccc2)c1` (stereo not drawn) [Fenoprofen calcium salt dihydrate], the figures for the “LBPA endosome anti-LBPA integrated intensity (z-score)” value in the test on A431 [1] and in the test on HeLa MZ [2] were -0.519 and -0.608, respectively. For the same compound, the “whole-cell filipin (z-score)” value in the test on A431 [3] is -0.389; with HeLa MZ [4], -0.428. The “filipin (z-score)” value was -0.476 with A431 [5] and -0.491 in the test with HeLa MZ [6].

In the case of `O=C1NCC2(CCN(CCc3ccccc3)CC2)O1` [Fenspiride hydrochloride], the “LBPA endosome anti-LBPA integrated intensity (z-score)” value was -0.609 with A431 [1] and -0.156 with HeLa MZ [2]. For the same compound, the results for the “whole-cell filipin (z-score)” value in the test with A431 [3] and in the test on HeLa MZ [4] were -1.07 and -0.91, respectively. Besides, the “filipin (z-score)” value was -0.575 in the test with A431 [5] and -0.493 with HeLa MZ [6].

For the compound `NC[C@H]1CC[C@H](C(=O)O)CC1` [Tranexamic acid], the “LBPA endosome anti-LBPA integrated intensity (z-score)” value in the test with A431 [1] was -0.452; in the test on HeLa MZ [2], -0.543. Besides, the “whole-cell filipin (z-score)” value is -0.422 with A431 [3] and -0.896 in the test on HeLa MZ [4]. Also, the “filipin (z-score)” value in the test with A431 [5] is -0.524; in the test on HeLa MZ [6], -0.663.
